Screening results from PubChem.
HT1080NT lethal – kills 2HG-producing HT-1080-NT fibrosarcoma cells. actives 1.6% (n = 360,000). HT-1080-NT fibrosarcoma viability, CellTiter-Glo ATP luminescence, 48 h. Potency, µM (doses to about 46.1 µM), for inactives: top-dose activity, negative = less viability, hits mostly cytotoxic;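 also: NT is the 2HG producing partner of a matched IDH1 knockdown line; 0% = DMSO-treated cells and -100% = media-only wells without cells; nearly all actives have a fitted effect of over 55% in size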
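Viability of the 2HG-overproducing fibrosarcoma line after 48 hours of compound exposure at 37 degrees C was determined by luminescence with CellTiter-Glo, and concentration-effect curves were then fitted and categorized.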
ATXN2 expr inh – reduces ATXN2 reporter expression in HEK-293 cells | HEK-293 ATXN2-luciferase reporter, luminescence, 24 h | Potency, µM (highest dose often 57 µM), without a hit: at the top dose activity change, negative = inhibition, hits mostly inhibitors | actives 0.72% (n = 360,000); also: % is scaled to controls: 0 for no effect and ±100 for the full control effect; nearly all actives have a fitted effect of over 55% in size
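qHTS (up to 57 uM final) was run with 24 h compound exposure of reporter cells at 37 °C. Each well was multiplexed: SteadyGlo luminescence measured ATXN2-luciferase expression after a fluorogenic Gly-Phe-AFC viability readout (25 uM final).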
HT1080 IDH1KD tx – kills HT-1080 cells with IDH1 knockdown. HT-1080 IDH1 knockdown viability, ATP luminescence, 48 h. Potency, µM (highest dose often 46.1 µM), for inactives: top-dose activity, negative = toxicity, hits mostly cytotoxic. actives 2% (n = 360,000). AID 686971;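 also: 0% = DMSO wells and -100% = cell-free medium wells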
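Luminescent ATP read-out (CellTiter-Glo, 10 min at room temperature) after 48 h compound exposure at 37 °C gave viability of IDH1-knockdown HT-1080 cells. Activity was normalised to DMSO and cell-free wells, then fitted as concentration-response curves.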
KB-V1 MDR tox – kills drug-selected multidrug resistant KB-V1 cells | KB-V1 MDR cells viability, CellTiter-Glo, 72 h | Potency, µM (highest dose often 46.1 µM), actives largely listed as cytotoxic | actives 3.4% (n = 400,000) | AID 1347076; also: % is scaled to controls: 0 for no effect and ±100 for the full control effect; nearly all actives have a fitted effect of over 60% in size
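qHTS viability screen in drug-selected KB-V1 MDR cells: 72 h compound treatment at 37 degrees C, ATP luminescence end point.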
S2 tox – viability counter-screen for ATXN expression inhibitors | S2 cells (HEK-293 line with an ATXN2-luciferase reporter) viability, CellTiter-Fluor protease fluorescence, 24 h | Potency, µM (doses to about 56.7 µM), most hits filed as cytotoxic | actives 0.49% (n = 400,000); also: nearly all actives have a fitted effect of over 40% in size
KB-3-1 cytotox – KB-3-1 parental cell cytotoxicity | KB-3-1 viability, CellTiter-Glo ATP luminescence, 72 h | Potency, µM (titrated, usually from 46.1 µM), hits mostly cytotoxic | actives 1.4% (n = 400,000); also: % is scaled to controls: 0 for no effect and ±100 for the full control effect; nearly all actives have a fitted effect of over 60% in size
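Using CellTiter-Glo luminescence, growth of non-resistant KB-3-1 adenocarcinoma cells is assessed 72 h after pin-tool compound addition at 37 °C. Normalized responses across the concentration series yield fitted curves.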
The depositor's hits bear a star; i = inactive; ? = inconclusive; . = no result given; [ ] = remark or other dose. Most compounds without a hit are left out; they make up all but 6.2% or so of the library. Calls follow the shape of the dose curve; as a rule, active = well fitted curve in the direction sought with a large enough effect; inconclusive = small, poorly fitted or top-dose-only effect, or another doubt; inactive = no such curve, though single readings can be large; an effect the other way counts as inactive or inconclusive. Potency is read from the fitted curve at half-maximal effect.

SMILES | HT1080NT lethal | ATXN2 expr inh | HT1080 IDH1KD tx | KB-V1 MDR tox | S2 tox | KB-3-1 cytotox
C[C@]12c3[nH]c4cc(-c5ccco5)ccc4c3CCN1C(=O)[C@@H](CC(=O)NCC13CC4CC(CC(C4)C1)C3)C[C@@H]2C(=O)N1CCOCC1 | ? | ? | 18µM* | 23µM* | ? | ?
CCOC(=O)c1ccc(NC(=O)c2csnn2)cc1 | . | 37% | . | i | i | i
COc1ccc(/C=N/Nc2nnc(-c3ccccc3)c(=O)[nH]2)cc1 | 13µM* | 2% | 13µM* | 13µM* | i | 5.2µM*
CC(C)Sc1nc(N2CCOCC2)c2c(c1C#N)CC(C)(C)SC2 | -2% | 4% | -3% | 6.5µM* | i | ?
CCc1ccccc1NC(=O)Cn1cccc1C1=NC(c2ccccc2)CO1 (centres undefined) | ? | -12% | 16µM* | ? | i | i
CC(C)Cn1c(SCC(=O)N2CCc3ccccc3C2)nc2cc(Cl)ccc2c1=O | 0% | 1% | -1% | ? | i | i
COC(=O)N1CCCc2cc(S(=O)(=O)NCc3ccccc3)ccc21 | . | -2% | . | ? | i | i
COc1ccc(NC(=O)CN2CCc3ccccc3C2)cc1S(=O)(=O)N1CCOCC1 | -13% | 14% | -8% | i | i | i
CC1(c2ccc([N+](=O)[O-])cc2)Nc2ccccc2S1 (centres undefined) | ? | 11% | 21µM* | i | i | i
COc1ccc(CSc2nnnn2Cc2ccccc2)cc1OC | 3% | -2% | 2% | 23µM* | i | i
CC(=O)Nc1ccc(S(=O)(=O)NCCSCc2c(Cl)cccc2Cl)cc1 | -16% | -14% | ? | 5.8µM* | ? | 9.2µM*
CCOC(=O)c1sc2nc(C)nc(NCc3ccc(F)cc3)c2c1C | 18µM* | ? | 21µM* | i | i | i
CC1(C(=O)NCc2cccs2)Cc2c(-c3cccc(C(F)(F)F)c3)ccnc2O1 (centres undefined) | 5.8µM* | -22% | 4.6µM* | 21µM* | i | ?
Cc1noc(C)c1COC(=O)c1ccc(N(C)C)cc1 | 16% | 23%[11.3 µM] | 3% | 4.1µM* | ? | ?
FC(F)(F)c1ccccc1NC(=S)N1CCCC1 | -4% | -14% | -2% | i | i | i
CCOc1ccc2c(c1)/C(=C(\C(Cl)=C(Cl)Cl)[N+](=O)[O-])N2 | 2% | -6% | -6% | i | . | ?
COCC(=O)Nc1ncc(S(=O)(=O)c2ccc([N+](=O)[O-])cc2)s1 | 0% | -9% | -16% | i | i | i
O=c1[nH]cnc2c1ncn2C1OC(CO)C(O)C1O (centres undefined) | 0% | -6% | 3% | i | i | i
CCN1CCN(Cc2ccc(NC(=O)c3ccc(C)c(NC(=O)N4CCNC4=O)c3)cc2C(F)(F)F)CC1 | 0% | ? | -14% | ? | ? | i
CC12CN3CC(c4ccccc4)(CN(C1)C3c1ccc(O)cc1)C2=O (centres undefined) | . | -20% | . | ? | i | i
C=CCOc1ccc(/C=N/N2C(=O)C(CC(=O)Nc3ccc(F)cc3F)SC2=NC)cc1 (centres undefined) | 15µM* | -30% | ? | ? | ? | ?
CCc1nnc(NC(=O)CSc2nc(-c3ccccc3)c(-c3ccccc3)o2)s1 | 13% | -18% | 14% | ? | i | 5.2µM*
CC[C@]12c3[nH]c4ccc(Cl)cc4c3CCN1C(=O)[C@@H](CC(=O)NCC13CC4CC(CC(C4)C1)C3)C[C@@H]2C(=O)N1CCN(C(=O)C2CC2)CC1 | 16µM* | 25µM* | 23µM* | i | ? | ?
COc1cc(CNC(=O)c2cnn(-c3ncc4c(n3)-c3ccccc3CC4)c2C)cc(OC)c1OC | . | . | . | . | i | .
Cc1cccnc1C(NC(=O)C1CCN(CCCc2ccccc2)CC1)c1ccc(Cl)cc1 (centres undefined) | 26µM* | ? | ? | i | ? | i
SMILES | HT1080NT lethal | ATXN2 expr inh | HT1080 IDH1KD tx | KB-V1 MDR tox | S2 tox | KB-3-1 cytotox
CC(=O)C1=C(O)C(=O)N(c2ccc(Br)cn2)C1c1ccc(Br)cc1 (centres undefined) | ? | . | ? | ? | i | 3.7µM*
COc1cccc(C(=O)Nc2c(C(=O)NC(C)(C)C)oc3ccccc23)c1 | . | -25% | . | i | i | i
CC1=C(C(=O)OCC2CCCCC2)C(c2ccc(Cl)cc2Cl)CC(=O)N1 (centres undefined) | . | 6% | . | i | i | i
COc1ccc(S(=O)(=O)Nc2c(F)cccc2F)cc1 | 0% | -12% | -13% | i | i | i
CC(=O)c1ccc(NC(=O)Cn2c(=O)cc(C)c3c(C)nn(-c4cccc(F)c4)c32)cc1 | . | 10% | . | i | i | i
N#C/C(=C/c1cn(-c2ccccc2)nc1-c1cccc(OCc2ccc(F)cc2)c1)C(=O)NCCCn1ccnc1 | 16µM* | ? | ? | 16µM* | i | ?
COc1ccc2c(c1)cc1c(=O)n(CC(=O)NC(C)C)nc(C)n12 | . | 4% | . | ? | i | i
CC1CCCCN1C(=O)C1CCN(c2nc(-c3ccccc3)nc3c2CCC3)CC1 (centres undefined) | -1% | ? | 11% | i | ? | 21µM*
CC(C)=CCSc1nnc(CCNC(=O)OC(C)(C)C)o1 | -4% | 5% | 0% | 21µM* | i | i
CCSC1=C(C#N)C(c2ccccc2OC)CC(=O)N1 (centres undefined) | -4% | 3% | -2% | i | i | i
CCn1c(=O)c2c(nc(SCc3ccccn3)n2C)n(C)c1=O | -14% | 9% | 5% | 15µM* | i | ?
Nc1nc(-c2cccs2)c(NC(=O)c2ccccc2)s1 | -29% | ? | ? | i | 22µM* | i
Cc1cc(C)c2nc(N3CCCN(C(=O)c4ccco4)CC3)c(C#N)cc2c1 | -3% | . | -4% | i | . | i
COc1cccc(N=NC2C(=O)N(C(N)=S)N=C2C)c1 (centres undefined) | 26µM* | 74% | -6% | i | i | i
Cc1cc(-c2ccnc(-n3ncc(C(=O)N(C)Cc4nccs4)c3C)n2)c(C)s1 | . | . | . | . | i | .
Cc1ccc(-c2noc(CCC(=O)NCCN3CCOCC3)n2)cc1 | 8% | 4% | 6% | i | i | i
CC(C)(C)C(=O)NC1(C(F)(F)F)C(=O)Nc2c1c(=O)[nH]c(=O)n2-c1ccccc1 (centres undefined) | . | 7% | . | i | i | i
Cc1cccc(NC(=O)c2nc[nH]c2C(=O)Nc2cccc(C)c2)c1 | -26% | -30% | ? | i | i | i
COc1cccc(CNCCSc2nnnn2C)c1OCc1ccccc1 | . | 15% | . | ? | i | i
